Laboratory results taken from PubChem BioAssay (EPA / NIEHS).
Results filed as inconclusive are left out. Active and inactive are the calls of the source. The calls were made as follows: active = hit-call score of the fitted dose curve at least 0.9, where 1 is the maximum; inconclusive = response in the unintended direction; inactive = score below 0.9.

The compounds below were run against Bile acid receptor (Homo sapiens) (UniProt Q96RI1) (assay: OT_FXR_FXRSRC1_1440: Odyssey Thera (OT) 24-hour HEK293T Protein-Complementation Assay for Farnesoid X receptor/SRC-1 Co-activator (AID 2283384)).
Sequence of Bile acid receptor (Homo sapiens) (Q96RI1 whole entry, looked up, the tested form may be a part): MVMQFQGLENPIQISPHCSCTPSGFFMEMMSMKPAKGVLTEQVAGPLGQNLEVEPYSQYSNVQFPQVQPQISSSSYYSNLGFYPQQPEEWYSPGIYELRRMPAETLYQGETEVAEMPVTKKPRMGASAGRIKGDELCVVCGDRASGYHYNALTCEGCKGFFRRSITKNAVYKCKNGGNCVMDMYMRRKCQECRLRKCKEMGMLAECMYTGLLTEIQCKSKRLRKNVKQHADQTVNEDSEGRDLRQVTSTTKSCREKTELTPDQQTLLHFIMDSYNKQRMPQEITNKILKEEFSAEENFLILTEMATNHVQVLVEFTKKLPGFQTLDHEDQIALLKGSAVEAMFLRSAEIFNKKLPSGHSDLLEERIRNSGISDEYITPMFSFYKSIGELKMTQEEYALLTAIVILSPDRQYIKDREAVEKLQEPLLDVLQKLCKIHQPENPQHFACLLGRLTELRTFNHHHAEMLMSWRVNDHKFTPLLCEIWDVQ
Procedure: OT_FXR_FXRSRC1_1440 is a cell-based assay that uses HEK293T, a human kidney cell line, with measurements taken at 24 hours after chemical dosing in a 384-well plate.OT_FXR_FXRSRC1_1440 is one of one assay component(s) measured or calculated from the OT_FXR_FXRSRC1_1440 assay. It is designed to make measurements of protein fragment complementation, a form of binding reporter, as detected with fluorescence intensity signals by Protein-fragment Complementation technology.Data from the assay component OT_FXR_FXRSRC1_1440 was analyzed into 1 assay endpoint. This assay endpoint, OT_FXR_FXRSRC1_1440, was analyzed in the positive analysis fitting direction relative to DMSO as the negative control and baseline of activity. Using a type of binding reporter, measures of receptor for gain-of-signal activity can be used to understand the binding at the pathway-level as they relate to the gene NR1H4. Furthermore, this assay endpoint can be referred to as a primary readout, because the performed assay has only produced 1 assay endpoint. To generalize the intended target to other relatable targets, this assay endpoint is annotated to the nuclear receptor intended target family, where the subfamily is non-steroidal.
Protein-fragment complementation assay, or PCA, is a method for the identification and quantification of protein-protein interactions. In the PCA, the proteins of interest ("bait" and "prey") are each covalently linked to fragments of a third protein (e.g. DHFR, which acts as a "reporter"). Interaction between the bait and the prey proteins brings the fragments of the reporter protein in close proximity to allow them to form a functional reporter protein whose activity can be measured.
CCc1occc(=O)c1O was tested, and the outcome was “inactive”.
For O=C(O)c1ccc2c(c1)C(=O)OC2=O, the outcome was “inactive”.
In the case of CCC1COC(=O)O1 (centres undefined), the outcome is reported as “inactive”.
For CCCCCCOC(=O)CCCCC(=O)OCCCCCC, the outcome was “inactive”.
With CCCCC/C=C\C/C=C\CCCCCCCC(=O)O the outcome was “inactive”.
CCCCNC(=S)NCCCC was tested, and the outcome was “inactive”.
For COc1ccc(C(=O)c2ccccc2)c(O)c1, the outcome was “inactive”.
For CCCCNS(=O)(=O)c1ccccc1, the outcome was “inactive”.
In the case of Cc1ccc([N+](=O)[O-])cc1N, the outcome is reported as “inactive”.
CCC(C)(O)CCCC(C)C (centres undefined) was tested, and the outcome was “inactive”.
With CCC[Si](OC)(OC)OC the outcome was “inactive”.
In the case of Cc1cc(C)n(CO)n1, the outcome is reported as “inactive”.
In the case of CCCCCCCCCCCCCCCCCCOS(=O)(=O)O, the outcome is reported as “inactive”.
In the case of CN(C)Cc1cc(CN(C)C)c(O)c(CN(C)C)c1, the outcome is reported as “inactive”.
With Cc1ccc(C)c(OCCCC(C)(C)C(=O)O)c1 the outcome was “inactive”.
With N#Cc1ccc(C(c2ccc(C#N)cc2)n2cncn2)cc1 the outcome was “inactive”.
For CCCCc1ccc(Cl)cc1, the outcome was “inactive”.
For Nc1ccc(C(=O)O)cc1, the outcome was “inactive”.
In the case of CCCCCC(=O)OCC, the outcome is reported as “inactive”.
With CC(C)(C)NC(=O)[C@H]1CC[C@H]2[C@@H]3CC[C@H]4NC(=O)C=C[C@]4(C)[C@H]3CC[C@]12C the AC50 was 3.77 µM (active).
For CC(CCC(=O)O)(c1ccc(O)cc1)c1ccc(O)cc1, the outcome was “inactive”.
For CC12CCC(CC1)C(C)(C)O2, the outcome was “inactive”.
With CCCCCCOc1ccc(N)cc1 the AC50 was 14.3 µM (active).
For O=C(OCc1ccccc1)c1ccc(O)cc1, the AC50 was 50 µM (active).
In the case of CC(C)(C)C1CCC(=O)CC1, the outcome is reported as “inactive”.
For CCCCCCCCC(CO)CCCCCC (centres undefined), the outcome was “inactive”.
CCOC(=O)C1=NOC(c2ccccc2)(c2ccccc2)C1 was tested, and the outcome was “inactive”.
In the case of O=C(Nc1ccccc1)c1cc(Cl)ccc1O, the AC50 is reported as 17.5 µM (active).
CCN1CN(CC)CN(CC)C1 was tested, and the outcome was “inactive”.
